Rows were chosen to be rich in hits. Some 5.3% of all compounds tested hit in one or more screens of this group.
Mot1-301 SUMO – inhibitors of SUMOylation pathway: yeast Mot1-301 growth rescue; S. cerevisiae Mot1-301 growth rescue, ATP luminescence, 38.5C; percent above DMSO median, 100 means doubled; growth rescue, % at 18.8 µM; hit rate 1% among 320,000;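 active = every valid replicate shows activation above 250% relative to neutral control wells; inactive = the rest, any valid replicate at or below 250%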
PfM18AAP inh – PfM18AAP enzyme inhibition; inhibition, % at 7.35 µM; hit rate 1.2% among 290,000; recombinant PfM18AAP, H-Glu-NHMec fluorogenic cleavage;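 active = inhibition above the campaign mean inhibition over all tested compounds plus 3 SD, cut at about 28% in these data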
ALR inh – human ALR oxidase inhibition via reduced H2O2; P55789; inhibition, % (concentration not given with the values); purified ALR, DTT oxidation, H2O2 HRP-luminol luminescence; hit rate 3.8% among 290,000;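 active = mean replicate inhibition above about 79%, with every replicate also reaching it, limit read from the data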
Target sequence (P55789 whole entry, looked up): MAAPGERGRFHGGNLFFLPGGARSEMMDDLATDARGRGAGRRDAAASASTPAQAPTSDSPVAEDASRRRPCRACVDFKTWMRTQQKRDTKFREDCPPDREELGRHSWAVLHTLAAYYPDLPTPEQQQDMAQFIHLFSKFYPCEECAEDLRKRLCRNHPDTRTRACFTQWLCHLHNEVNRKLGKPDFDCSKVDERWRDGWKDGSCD
HIF activator – HIF pathway transcriptional activation. U2OS HRE-luciferase reporter, luminescence; normalized: DMSO 0%, desferrioxamine 100%. activation, % at 7.5 µM (by protocol). hit rate 0.32% among 300,000;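 active = mean activation of at least 10% of the iron chelator positive control signal, with at least half of replicates also reaching 10%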
A number is an active result; - = inactive; . = no result given.

SMILES	Mot1-301 SUMO	PfM18AAP inh	ALR inh	HIF activator
NCC(O)c1cc(O)c(O)cc1F (stereo not given)	-	.	83	.
O=C1NC(c2cccnc2)Nc2sc3c(c21)CCCC3 (stereo not given)	-	31	.	-
CN1CCN(c2ccc(NC(=O)C(C)(C)C)cc2)CC1	-	-	-	-
NN=C(N)N	-	.	-	.
CC1=NN(c2ccccc2)C(=O)C1/C=C1/C(=O)NC(=O)N(c2cc(C)cc(C)c2)C1=O (stereo not given)	.	-	87	-
Cc1cc(NC(=O)C(Cl)(Cl)Cl)no1	-	-	-	-
CC1(C)Cc2c(sc3c2C(=O)NC(c2cccnc2)N3)CO1 (stereo not given)	-	-	-	-
COC(=O)C1=Nc2ccccc2/C1=C\c1c(O)n(-c2cc(OC)ccc2OC)c(=O)[nH]c1=O	-	-	-	548
CCN(CC)CCNCc1nc2ccccc2c(=O)n1-c1ccc(F)cc1	-	-	-	60
COc1ccccc1CN1CCN(Cc2ccc(Cl)cc2)CC1	-	-	-	-
Cc1ccc(-n2c(O)c(C=NCc3ccco3)c(=O)[nH]c2=S)cc1C	-	-	-	-
CNC(=O)Oc1cccc(-c2cn3cc(OC(=O)NC)ccc3n2)c1	-	31	-	.
CN(C)C(=O)Oc1ccc2c(c1)O/C(=C\c1cccc(Cl)c1)C2=O	-	-	-	-
COc1ccc(-n2c(O)c(/C=C3\C=Nc4ccc(Br)cc43)c(=O)[nH]c2=O)c(OC)c1	-	-	97	-
CC(C)C(=O)Nc1ccc(N2CCN(C)CC2)c(F)c1	423	-	-	-
COc1ccc(CC2(CCc3ccncc3)C(=O)NC(=O)NC2=O)c(OC)c1	281	-	-	-
N#Cc1c(/N=C/C2C(=O)NC(=S)NC2=O)sc2c1CCCC2	-	-	93	-
CCC(C)n1c(O)c(/C=N/Nc2ccccc2)c(=O)[nH]c1=S (stereo not given)	355	-	100	-
COc1ccc(C(O)CNC(C)C)c(F)c1OC (stereo not given)	-	.	-	-
O=c1oc2ccccc2c(O)c1[C@H]1c2ccc(O)cc2Oc2c1c(=O)oc1ccccc21	-	-	98	-
COC(=O)C(O)(c1ccc2c(c1)CCCN2)C(F)(F)F (stereo not given)	-	-	97	-
CCOc1ccc(N2C(=O)/C(=C/c3ccco3)C(=O)NC2=S)cc1	-	-	98	-
Cc1[nH]c2ccccc2c1/C=N/O	-	-	96	-
CCc1ccc(N2C(=O)NC(=O)/C(=C\C=C\c3ccco3)C2=O)cc1	-	-	98	-
CCC(=NCc1cccnc1)c1c(O)n(-c2ccc(C)cc2)c(=O)[nH]c1=O	-	-	-	-
SMILES	Mot1-301 SUMO	PfM18AAP inh	ALR inh	HIF activator
CC(Cc1ccccc1)N1Cc2ccccc2C1 (stereo not given)	-	-	-	-
NNC(=O)c1ccc(O)cc1	-	.	95	.
O=[N+]([O-])c1cc2c(cc1CNCCc1ccc3c(c1)OCO3)OCO2	-	-	-	-
Cc1[nH]c2ccccc2c1CCN	-	-	-	-
O=c1[nH]c(=S)n(C2CC2)c(O)c1/C=N/Nc1ccccc1	282	-	.	-
Cc1ccccc1-n1c(O)c(/C=N/c2nccs2)c(=O)[nH]c1=O	-	-	-	-
C[C@H]1C[C@@H](C)C(=O)[C@@H]([C@H](O)CC2CC(=O)NC(=O)C2)C1	430	-	-	-
CCC(C)N1C(=O)/C(=C/c2ccc3c(c2)CCN3CCCCl)C(=O)NC1=S (stereo not given)	-	-	98	-
CC(=O)c1c(C)n(CCCOC(C)C)c2ccc(O)cc12	-	-	-	.
CCOC(=O)C1CCN(/C=C2\C(=O)NC(=S)N(CC)C2=O)CC1	-	-	-	-
C=CCN1C(=O)NC(=O)C(CCc2ccncc2)(CCc2ccncc2)C1=O	-	-	-	-
CC(N)Cc1c[nH]c2c1ccc1ccccc12 (stereo not given)	-	30	-	-
Cc1ccc(-n2c(CNCc3ccc(F)cc3)nc3ccccc3c2=O)cc1	-	-	-	-
Cc1cc(C)cc(N2C(=O)NC(=O)/C(=C\C=C\c3ccco3)C2=O)c1	-	-	96	-
COc1ccc(N2CCN(C(CNC(=O)Oc3ccccc3)c3cccnc3)CC2)cc1 (stereo not given)	-	-	85	-
Nc1cc(Cl)cc(Cl)c1	-	.	-	.
COc1c(/C=C2/C(=O)NC(=O)N(C)C2=O)c(CCN(C)C(=O)c2ccccc2)cc2c1OCO2	-	-	-	-

Compound activity as filed in PubChem BioAssay.
